Experimental data as given in PubChem BioAssay.
Unmarked numbers belong to inactive results. For part of these data: Entries with a potency or affinity are not part of this list. Calls of active or inactive are those of the source. Unless noted, how the calls were made is not given here.

Tests used:
[1] = antimalarial activity against Dd2 strain (AID 2302;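 active means growth inhibition above 50% at the single 2 µM test dose, taken to imply half-maximal potency below 2 µM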;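 further: 0% = DMSO untreated growth and 100% = chloroquine plus artemisinin killed control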); details: P. falciparum Dd2 in RBCs, LDH growth readout, 72 h; at 2 µM; active compounds read high
[2] = HepG2 cytotoxicity, primary screen, cytotoxicity control for P. falciparum antimalarial project, cell-based, ATP luminescence (AID 2303;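 active means inhibition above 50%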;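 further: 0% = DMSO wells and 100% = digitonin-killed cells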); details: HepG2 viability, 24-48 h, at 10 µM, active compounds read high
[3] = target: L-lactate dehydrogenase (Plasmodium falciparum (isolate CDC / Honduras)) (UniProt Q27743); experiment: PfLDH activity inhibition – cell lysate, 3D7 strain, counter-screen for P. falciparum growth inhibition project (AID 2304);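 further: 0% = vehicle and 100% = reference inhibitor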; details: P. falciparum 3D7 crude extract, LDH APAD/NBT absorbance; at 2 µM; active compounds read high
[4] = inhibition of 3D7 malaria parasite growth – strain 3D7 (AID 2306);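 further: 0% = DMSO wells and 100% = chloroquine plus artemisinin control wells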; details: P. falciparum 3D7 erythrocytic growth, LDH absorbance, 72 h; at 2 µM; active compounds read high
[5] = target: Calcium-dependent protein kinase 1 (Plasmodium falciparum (isolate 3D7)) (UniProt P62344); experiment: PfCDPK1 kinase inhibitors, biochemical, TCAMS library (AID 1159585; cut-off not given, nearly all actives have IC50 up to about 0.98 µM;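 further: inhibitors leave more ATP so luminescence rises with inhibition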); details: recombinant PfCDPK1, Kinase-Glo ATP depletion luminescence
[6] = target: Plasmodium falciparum protein kinase 6 (PK6, PF3D7_1337100) (UniProt Q8IDW1); experiment: PfPK6 kinase inhibitors, biochemical, TCAMS library (AID 1159586); details: recombinant PfPK6, Kinase-Glo ATP depletion luminescence
[7] = target: Protein kinase 7 (PK7), Plasmodium falciparum 3D7 (PF3D7_0213400) (UniProt Q7YTF7); experiment: inhibition of Plasmodium PK7 catalytic activity – biochemical, TCAMS antimalarial set, Kinase-Glo luminescence (AID 1159587); details: recombinant PfPK7, Kinase-Glo ATP depletion luminescence
[8] = target: Calcium-dependent protein kinase 4 (Plasmodium falciparum (isolate 3D7)) (UniProt Q8IBS5); experiment: PfCDPK4 kinase inhibitors, biochemical, TCAMS library (AID 1159588; cut-off not given, nearly all actives have IC50 up to about 0.91 µM); details: recombinant PfCDPK4, Kinase-Glo ATP depletion luminescence
Calcium-dependent protein kinase 4 (Plasmodium falciparum (isolate 3D7)), sequence (Q8IBS5 whole entry, looked up): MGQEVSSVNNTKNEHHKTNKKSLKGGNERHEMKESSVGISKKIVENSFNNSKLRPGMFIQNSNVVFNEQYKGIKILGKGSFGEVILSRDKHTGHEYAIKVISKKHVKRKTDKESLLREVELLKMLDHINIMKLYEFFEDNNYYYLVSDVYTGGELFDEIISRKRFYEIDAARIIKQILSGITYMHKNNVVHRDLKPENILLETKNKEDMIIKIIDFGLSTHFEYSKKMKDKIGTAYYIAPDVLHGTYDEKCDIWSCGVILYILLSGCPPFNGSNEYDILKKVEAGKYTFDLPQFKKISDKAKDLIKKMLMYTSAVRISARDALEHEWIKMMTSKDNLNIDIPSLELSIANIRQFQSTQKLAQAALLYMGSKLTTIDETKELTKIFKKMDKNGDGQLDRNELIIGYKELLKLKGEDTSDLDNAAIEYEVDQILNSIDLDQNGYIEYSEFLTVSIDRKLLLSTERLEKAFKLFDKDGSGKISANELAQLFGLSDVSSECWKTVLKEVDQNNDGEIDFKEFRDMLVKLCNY

Calcium-dependent protein kinase 1 (Plasmodium falciparum (isolate 3D7)), sequence (P62344 whole entry, looked up): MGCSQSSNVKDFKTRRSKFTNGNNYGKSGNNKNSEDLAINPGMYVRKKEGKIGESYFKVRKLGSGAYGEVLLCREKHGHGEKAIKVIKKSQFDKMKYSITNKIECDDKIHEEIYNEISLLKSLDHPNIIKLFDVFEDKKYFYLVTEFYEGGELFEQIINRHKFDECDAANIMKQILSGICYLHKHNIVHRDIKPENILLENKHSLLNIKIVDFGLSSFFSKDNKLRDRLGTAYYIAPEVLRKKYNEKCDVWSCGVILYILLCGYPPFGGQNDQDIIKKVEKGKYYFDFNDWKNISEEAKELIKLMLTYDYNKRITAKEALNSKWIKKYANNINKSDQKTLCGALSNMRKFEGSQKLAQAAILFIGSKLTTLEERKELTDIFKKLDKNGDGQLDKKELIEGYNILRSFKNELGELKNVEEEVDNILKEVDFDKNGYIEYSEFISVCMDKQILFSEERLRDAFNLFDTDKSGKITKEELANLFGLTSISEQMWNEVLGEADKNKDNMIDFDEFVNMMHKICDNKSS
L-lactate dehydrogenase (Plasmodium falciparum (isolate CDC / Honduras)), sequence (Q27743 whole entry, looked up): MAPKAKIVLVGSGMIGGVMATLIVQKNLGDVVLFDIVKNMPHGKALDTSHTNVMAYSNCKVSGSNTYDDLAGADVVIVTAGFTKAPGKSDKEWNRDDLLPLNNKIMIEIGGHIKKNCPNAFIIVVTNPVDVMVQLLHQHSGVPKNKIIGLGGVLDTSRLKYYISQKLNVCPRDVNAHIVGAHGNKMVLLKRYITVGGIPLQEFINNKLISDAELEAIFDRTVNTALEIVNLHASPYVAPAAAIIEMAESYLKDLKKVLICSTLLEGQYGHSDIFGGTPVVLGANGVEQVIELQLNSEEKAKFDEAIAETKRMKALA
Plasmodium falciparum protein kinase 6 (PK6, PF3D7_1337100), sequence (Q8IDW1 1-305): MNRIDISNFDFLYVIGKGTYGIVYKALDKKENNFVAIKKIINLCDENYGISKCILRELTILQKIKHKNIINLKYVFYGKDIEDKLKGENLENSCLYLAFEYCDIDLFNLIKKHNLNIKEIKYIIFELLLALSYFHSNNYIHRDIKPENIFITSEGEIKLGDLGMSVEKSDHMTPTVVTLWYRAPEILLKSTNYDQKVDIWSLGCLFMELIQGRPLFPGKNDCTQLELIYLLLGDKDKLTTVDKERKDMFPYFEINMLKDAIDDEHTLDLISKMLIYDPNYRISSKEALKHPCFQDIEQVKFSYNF
Protein kinase 7 (PK7), Plasmodium falciparum 3D7 (PF3D7_0213400), sequence (Q7YTF7 1-343): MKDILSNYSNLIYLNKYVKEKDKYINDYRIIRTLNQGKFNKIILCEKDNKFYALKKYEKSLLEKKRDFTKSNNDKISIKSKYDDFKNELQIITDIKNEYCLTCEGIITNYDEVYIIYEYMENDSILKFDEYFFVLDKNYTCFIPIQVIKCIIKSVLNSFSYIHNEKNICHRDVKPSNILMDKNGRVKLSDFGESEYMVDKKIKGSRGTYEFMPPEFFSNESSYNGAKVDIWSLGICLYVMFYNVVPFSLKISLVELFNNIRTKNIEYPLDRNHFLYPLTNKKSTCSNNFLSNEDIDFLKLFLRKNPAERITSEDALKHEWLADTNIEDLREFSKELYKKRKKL

Structure (SMILES) | growth inhibition [1] | inhibition [2] | inhibition [3] | growth inhibition [4] | outcome [5] | outcome [6] | outcome [7] | outcome [8]
Cc1[nH]c(C)c(-c2ccc(-c3cccc(Cl)c3)nc2)c(=O)c1Br | 96% (active) | 10% | 3% | 96% (active) | inactive | inactive | inactive | inactive
CC(=O)NCC(=O)NC1=NC(C)(C)N(OCc2ccc3ccccc3c2)C(N)=N1 | 97% (active) | 66% (active) | -1% | 95% (active) | inactive | inactive | inactive | inactive
COc1cc(C=CC(=O)N2CCC3(CC2)CC(=O)c2ccccc2O3)cc(OC)c1OC | 66% (active) | 7% | -1% | 88% (active) | inactive | inactive | inactive | inactive
COc1ccc2nccc([C@@H](O)CN3CCC(NCCOc4ccc(F)cc4F)CC3)c2c1 | 68% (active) | 13% | -5% | 101% (active) | inactive | inactive | inactive | inactive
CCCCN(CCCC)C(=N)c1cccc2c1CCCC2 | 9% | 11% | -2% | 95% (active) | inactive | inactive | inactive | inactive
FC(F)(F)c1cnc(Sc2nnc(-c3ccco3)o2)c(Cl)c1 | 97% (active) | -1% | -4% | 98% (active) | inactive | inactive | inactive | inactive
Cc1ccc(C2CCN(CCCCNC(=O)c3ccc(NC(=O)c4ccc(Cl)cc4)cc3)CC2)c(OCC2CC2)c1 | 95% (active) | 63% (active) | 0% | 101% (active) | inactive | inactive | inactive | inactive
CC(=NNC(=S)NC(c1ccccc1)c1ccccc1)c1ccccn1 | 97% (active) | 45% | -2% | 98% (active) | inactive | inactive | inactive | inactive
Cc1ccoc1C(=O)Nc1ccc(-c2cccc(-c3nc4c(C)cccc4[nH]3)c2)cc1 | 69% (active) | 15% | -4% | 95% (active) | inactive | inactive | inactive | inactive
COc1ccc(-c2csc(C(=O)NC3CCC(N4CCC(c5ccccc5C)CC4)CC3)c2)cc1 (stereo not drawn) | 99% (active) | 64% (active) | -1% | 101% (active) | inactive | inactive | inactive | inactive
Cc1cccc(CNc2nc(C)cc(NCCC(=O)NCCOc3ccccc3)n2)c1 | 14% | 18% | 0% | 98% (active) | inactive | inactive | inactive | inactive
Cc1nc(-c2cccc(Nc3nccc(NCC(O)c4cccc(C(F)(F)F)c4)n3)c2)cs1 (stereo not drawn) | 99% (active) | 14% | 0% | 100% (active) | inactive | inactive | inactive | inactive
O=C(c1ccccc1N=Nc1c(-c2ccccc2)[nH]n(-c2ccccc2)c1=O)N1CCOCC1 | 2% | 0% | -1% | 97% (active) | inactive | inactive | inactive | inactive
c1cc(CNCCc2ccncc2)cc(-c2ccc(-c3nc4ccccc4[nH]3)cc2)c1 | 97% (active) | 28% | 5% | 99% (active) | inactive | inactive | inactive | inactive
O=C(Nc1cccc(-c2cc(-c3c(Cl)cccc3Cl)no2)c1)c1cnc2ccccc2c1 | 34% | -6% | -3% | 87% (active) | inactive | inactive | inactive | inactive
O=C(Nc1ccc(Cl)c(Cl)c1)C1CCC(=O)N1[C@@H](Cc1ccccc1)C(=O)NCCc1ccc(Cl)cc1 (stereo partly drawn) | -9% | 3% | 0% | 95% (active) | inactive | inactive | inactive | inactive
CCOC(=O)CNC(=O)N1CCN(C(=O)NCC(=O)OCC)CC1 | 0% | -9% | -2% | 93% (active) | inactive | inactive | inactive | inactive
CCOC(=O)c1cc(Cl)ccc1OCCCON1C(N)=NC(N)=NC1(C)C | 95% (active) | 69% (active) | 3% | 94% (active) | inactive | inactive | inactive | inactive
Cc1cccc2[nH]c(-c3ccc(-c4ccc(CN5CCCC(O)C5)cc4)cc3)nc12 (stereo not drawn) | 54% (active) | 41% | 6% | 100% (active) | inactive | inactive | inactive | inactive
O=C(N1CCN(c2ccnc3cc4c(cc23)N(Cc2ccccc2)CC4)CC1)C(F)(F)F | 100% (active) | 8% | 3% | 100% (active) | inactive | inactive | inactive | inactive
Cc1ccccc1C1CCN(C2CCC(NC(=O)c3ccc(-c4ccccn4)s3)CC2)CC1 (stereo not drawn) | 17% | 32% | -1% | 87% (active) | inactive | inactive | inactive | inactive
